# Data: the supplement of paper PMC3334620
# In all, about 33,000 sequences were measured (“E-score (-0.5 to 0.5)”: median about -0.013, highest 2% from about 0.3 on). What follows is part of a selection rich in the highest values, with near analogues and random picks from the rest.
# Molecular target: T1, Msn1 (UniProt P22148)
# T1 sequence: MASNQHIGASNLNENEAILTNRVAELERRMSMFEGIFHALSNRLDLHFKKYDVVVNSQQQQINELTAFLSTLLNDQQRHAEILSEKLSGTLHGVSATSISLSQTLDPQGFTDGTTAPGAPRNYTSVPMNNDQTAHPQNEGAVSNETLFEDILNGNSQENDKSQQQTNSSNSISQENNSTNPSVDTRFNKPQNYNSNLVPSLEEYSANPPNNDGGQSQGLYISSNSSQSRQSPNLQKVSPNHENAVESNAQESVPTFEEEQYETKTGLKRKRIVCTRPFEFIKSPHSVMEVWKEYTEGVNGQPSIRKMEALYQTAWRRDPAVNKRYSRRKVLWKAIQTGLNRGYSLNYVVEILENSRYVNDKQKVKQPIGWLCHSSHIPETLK
# Assay: PBM E-score (8-mer binding enrichment) (E-score (-0.5 to 0.5)); higher = stronger / more preferred TF binding
# Conditions: protein concentration: 200 nM; construct: GST-full length
# Protocol: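 Universal 'all 10-mer' protein binding microarrays (Agilent AMADID 015681) probed with GST-tagged S. cerevisiae TFs (full-length or DBD) made by in vitro transcription/translation (PURExpress), about 100-200 nM. Bound TF was detected with fluorescent anti-GST. Each ungapped 8-mer (which stands for itself and its reverse complement) is scored by the PBM enrichment score (E-score), a modified Wilcoxon-Mann-Whitney statistic from -0.5 to +0.5, computed with the Universal PBM Analysis Suite. Scale: above 0.35 generally sequence-specific binding.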
row,Sequence,PBM E-score
1,TATGAGAA,0.0684
2,GCGGTCCC,-0.188
3,GCGAGATA,0.09
4,CTGACAAC,0.108
5,CGGACATA,0.469
6,AGGTACAC,0.139
7,ATGGACAC,0.437
8,CATGGACA,0.47
9,TAAAGTGA,0.0769
10,CCTCTCGA,-0.12
11,AAACTCTC,-0.0224
12,GTCTGTGA,0.0908
13,GTGTCCGA,0.37
14,AGACACGA,0.158
15,TAAGTCCA,0.26
16,TGACAAAA,0.402
17,CATCAGTA,0.0122
18,GATAGACA,0.331
19,AATGGTTG,-0.0125
20,ATGACACG,0.214
21,ACTTTTGA,0.208
22,GCCTAGTA,-0.087

row,Sequence,PBM E-score
1,GCCAGGAC,0.212
2,GCCCGCTA,-0.211
3,CAGGTAAC,-0.0911
4,CAATGTCA,0.262
5,ACAATACT,0.325
6,CAAATGTC,0.471
7,ATCCTAGA,-0.0654
8,AAGCCGCA,-0.0983
9,CCCAGACA,0.199
10,CATTTAAC,0.188
11,ATCCCACA,-0.141
12,ACGTTGCC,-0.241
13,AACCTGGT,0.00051
14,ACATACAC,0.207
15,CAAATTTC,0.184
16,CGTGTACA,0.277
17,AAGCGGAC,0.014
18,CGTTTGTA,0.189
19,ACACCGTG,-0.05
20,AGCGGACT,-0.229
21,GATCTTAC,0.00117
22,AAGACAAG,0.343

row,Sequence,PBM E-score
1,GGGAGCGA,-0.219
2,CAGACATG,0.26
3,CTACGAAC,0.0953
4,AAGACACG,0.248
5,GTCTCAGA,0.0346
6,AGTACTAA,0.121
7,AGAGGAGG,-0.382
8,AGGACATG,0.484
9,CGATAACC,0.0193
10,CCCTGCCG,-0.254
11,TACAAGAA,0.169
12,TACTCGAA,-0.00961
13,GACAAACA,0.456
14,TTGACAAA,0.266
15,CGGAGGAA,-0.131
16,CTCCTACA,-0.187
17,GTGTCGCA,0.0382
18,TGTCACAA,0.378
19,ACTGGTTC,-0.0366
20,AAAGCGAT,0.00359
21,ACATACTC,0.0584
22,CTCTGTCA,-0.0435

row,Sequence,PBM E-score
1,ATTGGACA,0.445
2,CTGTCCAC,0.184
3,GAACCGCA,0.0554
4,CATGTCAG,0.208
5,ATAAGGAT,0.161
6,CGTAGCAC,-0.0105
7,ACATGTGC,0.0743
8,AATGCGGA,0.114
9,CTTAGCAC,-0.0653
10,AAAAATGC,0.0785
11,AGTGGTCG,-0.0675
12,AATGTCGG,0.33
13,TCAGACAA,0.367
14,ATGTCGTA,0.395
15,CATTTGCA,0.0736
16,AAGACAAT,0.409
17,CGACAAAG,0.294
18,CTGGAAGC,-0.225
19,ACAAAATG,0.312
20,AATCCTTC,-0.0471
